Source: PubChem BioAssay (NCATS)
Several values for one entry are separate records, joined by “and”; a condition that tells them apart may be missing. Equal values may be shown once. Records with an inconclusive call do not appear. Activity calls are given as the source filed them. Calls come from the whole dose curve; as a rule, active = well fitted curve in the direction sought with a large enough effect; inconclusive = small, poorly fitted or top-dose-only effect, or another doubt; inactive = no such curve, though single readings can be large; an effect the other way counts as inactive or inconclusive. Square brackets hold non-standard residues; d marks the D form. Peptide text beside a SMILES is read from it. Hyp = O=C(O)[CH]1C[CH](O)CN1; Phe(ol) = N[CH](CO)Cc1ccccc1; Iva = CC[C](C)(N)C(=O)O; Aib = CC(C)(N)C(=O)O

Columns and labels:
[1] = target: Cellular tumor antigen p53 (Homo sapiens) (UniProt P04637); test: Primary qHTS for small molecule compounds that upregulate eGFP-tagged delta133p53alpha (in N-terminal) cells. (AID 2060322); settings: NCI-H358 eGFP-delta133p53alpha fluorescence, 24 h; activation: hits give high values;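 note: cells pre-induced with doxycycline then dosed without doxycycline; 0% = DMSO vehicle and 100% = reference activator; nearly all actives have a fitted effect of over 75% in size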
Outline: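 NCI-H358 cells pre-induced 24 h with 10 ng/ml doxycycline for eGFP-delta133p53alpha, plated dox-free and exposed 24 h at 37C to titrated compounds. Fixed, Hoechst-stained; gated GFP peak intensity by laser scanning cytometry, normalized to DMSO (0%) and 57.5 uM 5-azacytidine (100%).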

[2] = target: Aldehyde dehydrogenase, mitochondrial (Homo sapiens) (UniProt P05091); test: qHTS for Inhibitors of the Aldehyde Dehydrogenase Family (ALDH2) Primary screen (AID 2061308); settings: ALDH2 enzyme inhibition qHTS, 1536-well; series mostly up to 56 µM;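 note: plate controls were vehicle for no effect and reference inhibitor for full effect; nearly all actives have a fitted effect of over 55% in size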
[3] = target: Retinaldehyde dehydrogenase 3 (Homo sapiens) (UniProt P47895); test: qHTS for Inhibitors of the Aldehyde Dehydrogenase Family (ALDH1A3) Primary screen (AID 2061315); settings: ALDH inhibition qHTS; series mostly up to 56 µM;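 note: plate controls were DMSO vehicle for no effect and reference inhibitor for full effect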

Sequence of Cellular tumor antigen p53 (Homo sapiens) (P04637 whole entry, looked up): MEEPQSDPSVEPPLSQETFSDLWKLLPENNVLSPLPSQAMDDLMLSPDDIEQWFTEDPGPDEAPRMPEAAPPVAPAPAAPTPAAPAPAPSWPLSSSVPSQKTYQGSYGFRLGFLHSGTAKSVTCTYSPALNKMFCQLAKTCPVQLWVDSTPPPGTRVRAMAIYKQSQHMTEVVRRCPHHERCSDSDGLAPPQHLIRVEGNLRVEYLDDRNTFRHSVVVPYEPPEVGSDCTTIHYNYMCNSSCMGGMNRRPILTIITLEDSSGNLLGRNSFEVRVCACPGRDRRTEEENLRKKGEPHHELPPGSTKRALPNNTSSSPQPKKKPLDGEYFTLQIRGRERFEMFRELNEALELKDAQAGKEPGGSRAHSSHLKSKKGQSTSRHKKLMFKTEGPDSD

Cc1cn2c(N)c(Cl)cc(C(=O)NCC3CCN(CC(C)C)CC3)c2n1
inactive: activation [1] -0.893% | Potency [2] | Potency [3]

C=C1CCCC2(C)CCC(C(C)(C)OC3OC(C)C(O)C(O)C3OC(=O)/C(C)=C\C)CC12 (configuration not stated)
inactive: activation [1] -19.8% | Potency [2] | Potency [3]

CC(C)=CC[C@H]1O[C@]2(O)C([C@H]3CCC4[C@@]5(C)CC[C@H](O[C@@H]6O[C@H](CO)[C@H](O)[C@H](O[C@@H]7O[C@H](CO)[C@@H](O)[C@H](O)[C@H]7O)[C@H]6O[C@@H]6O[C@@H](C)[C@H](O)[C@@H](O)[C@H]6O)C(C)(C)C5CC[C@@]4(C)[C@]3(C)[C@H]2O)[C@@]1(C)O (some centres not stated)
inactive: activation [1] 17.6% | Potency [2] | Potency [3]

C=C1C(=O)O[C@@H]2C=C(COC(C)=O)CC/C=C(\CO)CC[C@@H]12
inactive: activation [1] 3.82% | Potency [2] | Potency [3]

CC(O)/C=C/C1C(C)C(O[C@@H]2O[C@H](CO)[C@@H](O)[C@H](O)[C@H]2O)C(O)CC1(C)C (some centres not stated)
inactive: activation [1] 12.2% | Potency [2] | Potency [3]

CC1(C)CC[C@]2(C(=O)O)CC[C@]3(C)C(=CCC4[C@@]5(C)C[C@@H](O)[C@H](O)C(CO)(CO)C5CC[C@]43C)C2[C@@H]1O (some centres not stated)
inactive: activation [1] -9.16% | Potency [2] | Potency [3]

CC(NC(=O)c1ccccc1N)C(=O)O (configuration not stated)
inactive: activation [1] -20.6% | Potency [2] | Potency [3]

CC/C=C(\C(=O)N[C@@H]1C(=O)N2C(C(=O)OCOC(=O)C(C)(C)C)=C(COC(N)=O)CS[C@H]12)c1csc(N)n1
inactive: activation [1] 2.82% and -18.4% | Potency [2] | Potency [3]

C=C1[C@@H](C2=CC(=O)OC2)CC[C@@]2(O)[C@@H]1CC1[C@H]2CC[C@@H]2C[C@@H](O[C@H]3O[C@@H](C)[C@@H](O[C@@H]4O[C@H](CO[C@@H]5O[C@H](CO)[C@@H](O)[C@H](O)[C@H]5O)[C@@H](O)[C@H](O)[C@H]4O)[C@H](OC)[C@H]3O)CC[C@]12C (some centres not stated)
inactive: activation [1] 7.14% | Potency [2] | Potency [3]

CC(C)(O)C1CC=C(C(=O)OC[C@H]2O[C@@H](OC(=O)C3=CCC(C(C)(C)O)CC3)[C@H](O)[C@@H](O)[C@@H]2O)CC1 (some centres not stated)
inactive: activation [1] -8.4% | Potency [2] | Potency [3]

COc1cc(NC(=O)Nc2cccc(CNC(=O)O[C@H]3CCOC3)c2)ccc1-c1cnco1
inactive: activation [1] 7.14% | Potency [2] | Potency [3]

Cc1nnsc1C(=O)Nc1ccc(-n2nc(C(F)(F)F)cc2C(F)(F)F)cc1
inactive: activation [1] 1.43% | Potency [2] | Potency [3]

COC(=O)[C@@]1(C)CC[C@]2(C(=O)O[C@@H]3O[C@H](CO)[C@@H](O)[C@H](O)[C@H]3O)CC[C@]3(C)C(=CCC4[C@@]5(C)CC[C@H](O[C@@H]6O[C@H](C(=O)O)[C@@H](O)[C@H](O)[C@H]6O)C(C)(C)C5CC[C@]43C)[C@@H]2C1 (some centres not stated)
inactive: activation [1] -16.8% | Potency [2] | Potency [3]

C[C@H]1[C@H](C)CC[C@]2(C(=O)O)CC[C@]3(C(=O)O)C(=CCC4[C@@]5(C)CC[C@H](O[C@@H]6O[C@H](C)[C@@H](O)[C@H](O)[C@H]6O)C(C)(C)C5CC[C@]43C)[C@H]12 (some centres not stated)
inactive: activation [1] -5.36% | Potency [2] | Potency [3]

CC(CCC1(O)OC2CC3C4CC=C5C[C@@H](O[C@@H]6O[C@H](CO)[C@@H](O[C@@H]7O[C@@H](C)[C@H](O)[C@@H](O)[C@H]7O)[C@H](O)[C@H]6O[C@@H]6O[C@@H](C)[C@H](O)[C@@H](O)[C@H]6O)CC[C@]5(C)C4CC[C@]3(C)[C@@]2(O)[C@@H]1C)CO[C@@H]1O[C@H](CO)[C@@H](O)[C@H](O)[C@H]1O (some centres not stated)
inactive: activation [1] -8.04% | Potency [2] | Potency [3]

Cc1ccccc1C(=O)N1CC/C(=N\OS(=O)(=O)O)c2ccc(Cl)cc21
inactive: activation [1] -1.67% | Potency [2] | Potency [3]

CCC(C)(NC(=O)C(CCC(N)=O)NC(=O)C1CC(O)CN1C(=O)C(C)(C)NC(=O)C(C)(C)NC(=O)C(CC(C)C)NC(=O)CNC(=O)C(NC(=O)C(C)(C)NC(=O)C(C)(C)NC(=O)C(C)(C)NC(=O)C(Cc1ccccc1)NC(C)=O)C(C)C)C(=O)N1CC(O)CC1C(=O)NC(C)(C)C(=O)NC(CO)Cc1ccccc1 (configuration not stated) (Ac-F[Aib][Aib][Aib]VGL[Aib][Aib][Hyp]Q[Iva][Hyp][Aib][Phe(ol)]; configuration not given here)
inactive: activation [1] 23.7% | activity change, negative = inhibition [2] -9.83% [at 11.2 µM] | activity change, negative = inhibition [3] 11.2% [at 11.2 µM]

C=C1C(=O)O[C@H]2[C@H]1[C@@H](OC(=O)/C(C)=C\C)C[C@]1(C)O[C@@H]1[C@H]1O[C@H]1C(=C)[C@H]2O
inactive: activation [1] -10.7% | Potency [2] | Potency [3]

O=S(=O)(c1ccccc1)c1cnc2c(N3CCNCC3)cccc2c1
inactive: activation [1] 27% | Potency [2] | Potency [3]

C/C=C(\C)C(=O)O[C@@H]1CC2[C@@H](CC=C3C[C@@H](O[C@H]4C[C@H](OC)[C@H](O[C@H]5C[C@H](OC)[C@H](O[C@H]6C[C@H](OC)[C@H](O[C@H]7C[C@@H](OC)[C@H](O[C@@H]8O[C@H](CO)[C@@H](O)[C@H](O)[C@H]8O)[C@@H](C)O7)[C@@H](C)O6)[C@@H](C)O5)[C@@H](C)O4)CC[C@@]32C)[C@@]2(O)CC[C@H](C(C)=O)[C@@]12C (some centres not stated)
inactive: activation [1] -9.92% | activity change, negative = inhibition [2] 15.2% [at 11.2 µM] | activity change, negative = inhibition [3] -14.5% [at 11.2 µM]

NC1CCCCN(c2c(F)cc3c(=O)c(C(=O)O)cn(C4CC4)c3c2Cl)C1 (configuration not stated)
inactive: activation [1] -8.59% | Potency [2] | Potency [3]

C=C1C[C@]23C[C@H]1[C@@H](O)C[C@H]2[C@@]12C=C[C@H](O)[C@@](C)(C(=O)O1)[C@H]2[C@@H]3C(=O)O
inactive: activation [1] -13% | Potency [2] | Potency [3]

O=C1C[C@@]2(C(=O)N1)C(=O)N(Cc1ccc(Br)cc1F)C(=O)c1cccn12
inactive: activation [1] -11.7% | Potency [2] | Potency [3]

CC(C)[C@@](O)(c1ccc2cc(OC(F)F)c(OC(F)F)cc2c1)c1cn[nH]n1
inactive: activation [1] -0.333% | Potency [2] | Potency [3]

CC1CCC2(C)CCC3(C)C(=CCC4C5(C)CCC(O)C(C)(C(=O)O)C5CCC43C)C2C1C (configuration not stated)
inactive: activation [1] 19.6% | Potency [2] | Potency [3]

C=CC1(C)CC(O)C2(CCC3C(C)(C(=O)O)CCCC3(C)C2=O)C1 (configuration not stated)
inactive: activation [1] -2.29% | Potency [2] | Potency [3]

C[C@H]1[C@H](C)CC[C@]2(C(=O)O)CC[C@]3(C(=O)O)C(=CCC4[C@@]5(C)CC[C@H](O[C@@H]6O[C@@H](C)[C@H](O)[C@@H](O)[C@H]6O)C(C)(C)C5CC[C@]43C)[C@H]12 (some centres not stated)
inactive: activation [1] -4.58% | Potency [2] | Potency [3]

C[C@@H]1CC[C@]2(C(=O)O)CC[C@]3(C)C(=CCC4[C@]5(C)C(CC[C@]43C)C(C)(C)[C@@H](O)[C@H](O)[C@@H]5O)C2[C@]1(C)O (some centres not stated)
inactive: activation [1] -4.46% | Potency [2] | Potency [3]

CC(C)(O)/C=C1/C(=O)C(C)(C)C(=O)C(C)(C)C1(O)O[C@@H]1O[C@H](COC(=O)c2cc(O)c(O)c(O)c2)[C@@H](O)[C@H](O)[C@H]1O (some centres not stated)
inactive: activation [1] 0.763% | Potency [2] | Potency [3]

COC(=O)C1=CO[C@@H](O[C@@H]2O[C@H](CO)[C@@H](O)[C@H](O)[C@H]2O)C2C1CC(O)C2C (some centres not stated)
inactive: activation [1] 2.29% | Potency [2] | Potency [3]

C=C(C(=O)O)C1CC2=C(C)CCCC2(C)C[C@@H]1O (some centres not stated)
inactive: activation [1] -16.1% | Potency [2] | Potency [3]

CC[C@@H](C)[C@@H]1OC2(C=C[C@H]1C)C[C@@H]1C[C@H](C/C=C(\C)[C@H](O[C@H]3C[C@H](OC)[C@H](O[C@H]4C[C@H](OC)[C@H](NC(C)=O)[C@H](C)O4)[C@H](C)O3)[C@H](C)/C=C/C=C3\CO[C@H]4[C@H](O)C(C)=C[C@@H](C(=O)O1)[C@@]34O)O2 (some centres not stated)
inactive: activation [1] 24.3% | Potency [2] | Potency [3]

COc1nc2sc(C(=O)NC3CC3)c(N)c2c(C)c1Cl
inactive: activation [1] -6.33% | Potency [2] | Potency [3]

Cn1nc(C(C)(C)C)cc1C(=O)N[C@@H](Cc1cccc(Cl)c1)C(=O)NCC#N
inactive: activation [1] -7% | Potency [2] | Potency [3]

COC(=O)C1=C[C@@H](O)[C@@H](O)[C@H](O[C@@H]2O[C@H](CO)[C@@H](O)[C@H](O)[C@H]2OC(=O)/C=C/c2ccccc2)C1
inactive: activation [1] -26% | Potency [2] | Potency [3]

C=CC(C)(CC/C=C(\C)C(=O)OC[C@H]1O[C@@H](OC(C)(C=C)CC/C=C(\C)C(=O)O[C@H]2[C@H](O)[C@@H](O)[C@H](OC(C)(C=C)CC/C=C(\C)C(=O)O)O[C@@H]2CO)[C@H](O)[C@@H](O)[C@@H]1O)O[C@@H]1O[C@H](CO)[C@@H](O)[C@H](O)[C@H]1O (some centres not stated)
inactive: activation [1] -9.16% | Potency [2] | Potency [3]

c1ccc(-c2cnn3cc(-c4ccc(OCCN5CCOCC5)cc4)cnc23)cc1
inactive: activation [1] -17% | Potency [2] | Potency [3]

Cc1cc(N2CCN(C(=O)Oc3ccc(-c4ccccc4)cn3)CC2)c2ccccc2n1
inactive: activation [1] -10.3% | Potency [2] | Potency [3]

C[C@@H]1O[C@@H](O[C@@H]2[C@@H](O)[C@H](O[C@@H]3[C@@H](O)[C@@H](O)[C@H](O[C@H]4[C@H](OC(=O)[C@]56CCC(C)(C)C[C@H]5C5=CCC7[C@@]8(C)C[C@H](O)[C@H](O[C@@H]9O[C@H](C(=O)O)[C@@H](O)[C@H](O)[C@H]9O)[C@@](C)(CO)C8[C@H](O)C[C@@]7(C)[C@]5(C)CC6)OC[C@H](O)[C@@H]4O)O[C@H]3C)OC[C@H]2O)[C@H](O)[C@H](O)[C@H]1O (some centres not stated)
inactive: activation [1] -0.763% | activity change, negative = inhibition [2] 10.8% [at 11.2 µM] | activity change, negative = inhibition [3] 15.6% [at 11.2 µM]
